Common to all, as to assay: NCI-60 one-dose screen, 48 h (100 = growth as untreated, 0 = no growth, -100 = all killed)
Holding throughout (conditions): 10 µM unless noted

Test [1] concerns HCT-15 colon.
Test [2] has as its system HT29 colon.
Test [3] deals with SNB-75 CNS.
Test [4] concerns SNB-19 CNS.
The test system of test [5] is U251 CNS.
For test [6], the system named is PC-3 prostate.
Test [7] concerns UACC-62 melanoma.
Test [8] concerns LOX IMVI melanoma.
Test [9] has as its system SK-MEL-28 melanoma.
The subject of test [10] is SK-MEL-2 melanoma.
Test [11] relates to EKVX NSCLC.
Test [12] concerns SN12C renal.
Test [13] concerns UO-31 renal.
The subject of test [14] is TK-10 renal.
For test [15], the system named is ACHN renal.
The test system of test [16] is CAKI-1 renal.
Test [17] concerns A498 renal.
For test [18], the system named is CCRF-CEM leukemia.
Test [19] has as its system MOLT-4 leukemia.

Compounds without any hit were thinned out: in the full panel of roughly 83,000, 20% have a hit.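 Assay: single dose, 48 h. Readout: percent growth (0 = no net growth; negative = cell death). Active: <10.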 Values without a mark were called inactive. Calls of active or inactive are those of the source.

Take `COc1ccc(CC(C)=C(c2ccc(OCCN3CCCC3)cc2)c2ccc(OCCN3CCCC3)cc2)cc1`: the growth in [1] was -85.2% (active); in [2], -77.6% (active); in test [3], -76.7% (active); in test [4], -81% (active); in test [5], -70.1% (active); in test [6] it was -73.2% (active). The growth in [7] was -88.8% (active); in [8], -86.6% (active); in test [9] it was -92.2% (active); in test [10] it was -91.8% (active); in test [11], -90.8% (active); in test [12], -82.9% (active). In addition, the growth in [13] was -94.9% (active); in [14], -94.4% (active); in test [15], -96% (active); in test [16] it was -89.1% (active); in test [17] it was -87.5% (active); in test [18], -40.8% (active). In test [19], the growth is -60.3% (active).

Take `FC(F)(F)c1cc(Br)cc(-c2cc(-c3ccc4c(c3)OCCO4)[nH]n2)c1`: the growth is 15.7% in test [1]; 6.74% (active) in [2]; 5.38% (active) in test [3]; 34.3% in test [4]; 23.1% in test [5]; 37% in test [6]. Besides, the growth in [7] is 40.2%; in test [8] it was 19%; in test [9] it was 68.3%; in test [10], 77.4%; in test [11], 52.4%; in test [12], 44.7%. For the same compound, the growth in test [13] was 51.3%; in test [14] it was 121%; in test [15], 28.9%; in [16], 33.3%; in test [18] it was 14.9%; in test [19], 22.5%.

Consider `CCOC(=O)c1c(NCC(=O)Nc2cccc([N+](=O)[O-])c2)sc(C(C)=O)c1C`, for which the growth was -6.35% (active) in [1]; -35.3% (active) in test [2]; -0.605% (active) in test [3]; 9.51% (active) in test [4]; -13.2% (active) in test [5]; -14.5% (active) in test [6]. Also, the growth in test [7] is -19.6% (active); in [8], -38.1% (active); in [9], 2.62% (active); in test [10], -15% (active); in test [11], 0.605% (active); in [12], 12.6%. Further, the growth is -12.7% (active) in [13]; -22.6% (active) in [14]; -13.5% (active) in [15]; -30.8% (active) in test [16]; -75.3% (active) in test [17]; 4.89% (active) in test [18]. Moreover, the growth in test [19] was 3.1% (active).

Turning to `O=C1Nc2ccc(F)cc2/C1=C\C(=O)c1ccc(NS(=O)(=O)c2ccccc2)cc1`, the growth in test [1] was 59.7%; in test [2], 81%; in test [3], 76.1%; in test [4] it was 95.6%; in [5], 94.1%; in test [6], 92%. Further, the growth in test [7] is 77.7%; in test [8], 21.4%; in test [9] it was 105%; in test [10], 115%; in [11] it was 82.8%; in [12], 87.2%. Besides, the growth in test [13] is 70%; in test [14], 130%; in [15] it was 74.6%; in [16], 72.9%; in test [17], 115%; in test [18], 8.68% (active). Further, the growth in test [19] is 40.7%.

As to `CN1CCN(c2ccc(Nc3nc(NCCCNS(=O)(=O)c4cccc5ccccc45)c4sccc4n3)cc2)CC1`, the growth in test [1] was -32.8% (active); in test [2] it was -62.1% (active); in test [3], -36.9% (active); in test [4], 35.7%; in test [5] it was -74.4% (active); in [6] it was 29.1%. The growth is -61% (active) in test [7]; -85.2% (active) in [8]; -80.9% (active) in test [9]; -81.7% (active) in test [10]; 36.1% in [11]; -3.36% (active) in test [12]. The growth was -51.1% (active) in [13]; -40.6% (active) in [14]; -23.8% (active) in test [15]; -52.7% (active) in test [16]; -70.5% (active) in test [17]; 7.22% (active) in test [18]. Moreover, in [19], the growth was -3.37% (active).

As to `COc1ccc(C(=O)c2c(N)c(C#N)cn2-c2ccc(Cl)cc2Cl)cc1`, the growth in [1] is 99.3%; in [2] it was 98.5%; in test [3], 91%; in test [4], 93.1%; in [5], 99.2%; in [6], 95.7%. Further, the growth in [7] is 89.6%; in [8] it was 84%; in [9], 97.9%; in [10] it was 97%; in test [11] it was 93.6%; in test [12], 100%. Also, the growth in test [13] is 84.5%; in test [14] it was 105%; in [15], 98.1%; in [16], 91.7%; in [17] it was 109%; in test [18], 101%. For the same compound, the growth in test [19] was 90.7%.

As for `CC(Nc1c(C#N)cnc2ccc(-c3cncc(-c4n[nH]c(=O)o4)c3)cc12)c1ccccc1` (stereo unspecified), the growth is 10.4% in test [1]; 20.2% in [2]; 7.1% (active) in test [3]; 11.1% in test [4]; 17.6% in [5]; 18.9% in test [6]. For the same compound, the growth in test [7] is -37% (active); in test [8], -8.49% (active); in test [9] it was 11.2%; in test [10], -34% (active); in test [11] it was -12% (active); in test [12], 11%. Besides, the growth in test [13] is 1.27% (active); in test [14], -23.8% (active); in test [15], 9.24% (active); in test [16] it was 4.01% (active); in [17], -6.1% (active); in test [18], 19.6%. In test [19], the growth was 8.04% (active).

With `CCCCCN1C(=O)/C(=c2\sc3n(c2=O)C2C(NN=3)N(CC)C(=O)N2CC)c2cccc(C)c21` (stereo unspecified), the growth in test [1] is 19.9%; in [2], 37.9%; in [3], 20.5%; in test [4], 53.1%; in test [5] it was 61%; in [6] it was 40%. Further, the growth in test [7] was 35.4%; in test [8], 37.9%; in test [9], 62.4%; in test [10], 97.1%; in test [11], 56.2%; in test [12], 74.3%. For the same compound, the growth was 62.7% in test [13]; 96.5% in test [14]; 43.9% in [15]; 41.3% in test [16]; 12% in test [17]; 30.6% in test [18]. For the same compound, in test [19], the growth was 53.1%.

Source of the values: PubChem BioAssay (NCI).
